This is part of a sample that, as a whole, favours compounds with a hit. Of some 83,000 tested, about 20% had one in any assay.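 Step 1: grow cells in 96-well plates. Step 2: add test compound at a single concentration. Step 3: incubate 48 h. Step 4: record percent growth.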
Key:
Experiment in all cases: NCI-60 one-dose screen, 48 h (100 = growth as untreated, 0 = no growth, -100 = all killed); active = growth percent below 10; inactive = the rest
HCT-15 colon = conditions: 10 µM
HT29 colon = conditions: 10 µM
SNB-75 CNS = conditions: 10 µM
SNB-19 CNS = conditions: 10 µM
U251 CNS = conditions: 10 µM
PC-3 prostate = conditions: 10 µM
SK-MEL-5 melanoma = conditions: 10 µM
LOX IMVI melanoma = conditions: 10 µM
SK-MEL-28 melanoma = conditions: 10 µM
SK-MEL-2 melanoma = conditions: 10 µM
SN12C renal = conditions: 10 µM
UO-31 renal = conditions: 10 µM
ACHN renal = conditions: 10 µM
CAKI-1 renal = conditions: 10 µM
A498 renal = conditions: 10 µM
CCRF-CEM leukemia = conditions: 10 µM
MOLT-4 leukemia = conditions: 10 µM
UACC-62 melanoma = conditions: 10 µM unless noted
EKVX NSCLC = conditions: 10 µM
TK-10 renal = conditions: 10 µM unless noted

Measured: growth

O=C(N/N=C/c1ccccc1O)Nc1nn[nH]n1
inactive: HCT-15 colon 91.1% | HT29 colon 104% | SNB-75 CNS 85.7% | SNB-19 CNS 97.4% | U251 CNS 104% | PC-3 prostate 95.6% | SK-MEL-5 melanoma 99.3% | LOX IMVI melanoma 96.4% | SK-MEL-28 melanoma 111% | SK-MEL-2 melanoma 110% | SN12C renal 100% | UO-31 renal 90.2% | ACHN renal 92.8% | CAKI-1 renal 94.8% | A498 renal 94.9% | CCRF-CEM leukemia 98.8% | MOLT-4 leukemia 109%

COCCCC/C(=N\OCCN)c1ccc(C(F)(F)F)cc1
inactive: HCT-15 colon 103% | HT29 colon 96% | SNB-75 CNS 79.9% | SNB-19 CNS 100% | U251 CNS 97.4% | PC-3 prostate 79.8% | SK-MEL-5 melanoma 99.6% | UACC-62 melanoma 97.5% | SK-MEL-28 melanoma 117% | EKVX NSCLC 93.1% | SN12C renal 94% | UO-31 renal 74.1% | TK-10 renal 98.9% | ACHN renal 98.6% | CAKI-1 renal 83.5% | A498 renal 89.1% | CCRF-CEM leukemia 101% | MOLT-4 leukemia 96.7%

Cc1cc2nc(CO)[nH]c2cc1C
inactive: HCT-15 colon 107% | HT29 colon 102% | SNB-75 CNS 90.9% | SNB-19 CNS 98% | U251 CNS 108% | SK-MEL-5 melanoma 112% | UACC-62 melanoma 99.7% | LOX IMVI melanoma 110% | SK-MEL-28 melanoma 108% | SK-MEL-2 melanoma 83% | EKVX NSCLC 112% | SN12C renal 105% | UO-31 renal 85.8% | TK-10 renal 131% | ACHN renal 105% | CAKI-1 renal 110% | A498 renal 101% | CCRF-CEM leukemia 93.6% | MOLT-4 leukemia 103%

Cc1cc(C)cc(NCCC#N)c1
inactive: HCT-15 colon 106% | HT29 colon 105% | SNB-75 CNS 94.6% | SNB-19 CNS 96.5% | U251 CNS 105% | SK-MEL-5 melanoma 107% | UACC-62 melanoma 105% | LOX IMVI melanoma 105% | SK-MEL-28 melanoma 108% | SK-MEL-2 melanoma 98.3% | EKVX NSCLC 103% | SN12C renal 110% | UO-31 renal 96.5% | TK-10 renal 129% | ACHN renal 107% | CAKI-1 renal 107% | A498 renal 111% | CCRF-CEM leukemia 96.8% | MOLT-4 leukemia 91.4%

NCC(=O)CCC(=O)O
inactive: HCT-15 colon 106% | HT29 colon 104% | SNB-75 CNS 104% | SNB-19 CNS 113% | U251 CNS 96.7% | PC-3 prostate 100% | UACC-62 melanoma 114% | LOX IMVI melanoma 99.6% | SK-MEL-28 melanoma 103% | SK-MEL-2 melanoma 126% | EKVX NSCLC 109% | SN12C renal 105% | UO-31 renal 94.6% | TK-10 renal 114% | ACHN renal 99.2% | CAKI-1 renal 109% | A498 renal 110% | CCRF-CEM leukemia 109% | MOLT-4 leukemia 108%

CCc1nc(N)nc(N)c1-c1ccc(Cl)cc1
inactive: HCT-15 colon 34.1% | HT29 colon 47.5% | SNB-75 CNS 77% | SNB-19 CNS 88.4% | U251 CNS 46.3% | PC-3 prostate 60.5% | SK-MEL-5 melanoma 24.3% | LOX IMVI melanoma 31.2% | SK-MEL-28 melanoma 94.1% | SK-MEL-2 melanoma 105% | EKVX NSCLC 74.9% | SN12C renal 64.7% | TK-10 renal 104% | ACHN renal 40.9% | CAKI-1 renal 91.4% | A498 renal 87.7% | CCRF-CEM leukemia 68.4% | MOLT-4 leukemia 56.4%

CC(C)(C)c1cc(O)c(C(C)(C)C)cc1O
inactive: HCT-15 colon 97.9% | HT29 colon 98.3% | SNB-75 CNS 92.7% | SNB-19 CNS 49.2% | U251 CNS 75.2% | PC-3 prostate 76.3% | SK-MEL-5 melanoma 67.8% | LOX IMVI melanoma 98.1% | SK-MEL-28 melanoma 94.4% | SK-MEL-2 melanoma 86.6% | SN12C renal 87.4% | UO-31 renal 90.3% | ACHN renal 92.4% | CAKI-1 renal 84.4% | A498 renal 58.5% | CCRF-CEM leukemia 80.4% | MOLT-4 leukemia 73.2%

O=[N+]([O-])c1ccc(N=Nc2ccc(O)c3ccccc23)cc1
inactive: HCT-15 colon 41.2% | HT29 colon 79.1% | SNB-75 CNS 68.8% | SNB-19 CNS 39.8% | U251 CNS 15.4% | PC-3 prostate 14.9% | SK-MEL-5 melanoma 28.7% | LOX IMVI melanoma 18.4% | SK-MEL-28 melanoma 69% | SK-MEL-2 melanoma 43.2% | EKVX NSCLC 60% | SN12C renal 35.3% | UO-31 renal 24% | TK-10 renal 76.1% | ACHN renal 47.3% | A498 renal 71.8% | MOLT-4 leukemia 31.5%

c1ccc2c(c1)Sc1ccccc1S2
inactive: HCT-15 colon 105% | HT29 colon 105% | SNB-75 CNS 89.6% | SNB-19 CNS 100% | U251 CNS 93.4% | PC-3 prostate 91.4% | SK-MEL-5 melanoma 101% | UACC-62 melanoma 102% | SK-MEL-28 melanoma 110% | SK-MEL-2 melanoma 112% | SN12C renal 93.2% | UO-31 renal 98.9% | TK-10 renal 99.4% | ACHN renal 109% | CAKI-1 renal 103% | A498 renal 94.3% | CCRF-CEM leukemia 97.3% | MOLT-4 leukemia 111%

Reference: PubChem BioAssay (NCI)
